Bioassay records deposited in PubChem BioAssay by several laboratories.
PAX8 inh HTS: PAX8 transcriptional activity inhibition. RMG-I TPO-luciferase reporter, SteadyGlo, 24 h. inhibition, % at 12.6 µM. 360,000 compounds, 1.2% hits. AID 652154;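 active = mean replicate inhibition at least 60% with every replicate also reaching 60%; inconclusive = only one of the two criteria is met; inactive = mean below 60% and not all replicates reaching 60%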;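 note: luciferase light reporting Pax8 driven TPO promoter activity; plate controls were median of neutral control wells for no effect and mitoxantrone controls for full effect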
TROY NFkB inh: blocks TROY-dependent signaling in reporter cells; AID 1347056; Q293 LMP1-TROYcd NF-kB luciferase reporter, 4 h; 360,000 compounds, 0.98% hits; inhibition, % at 10 µM;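 active = compounds whose plate-normalised and pattern-corrected inhibition of the luciferase reporter signal at the single screening dose is 50% or more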
EWS-Fli inh: blocks EWS/Fli oncoprotein-driven transcription; 350,000 compounds, 0.67% hits; A673 NR0B1-luciferase reporter, viability-normalised; inhibition, % at 12.6 µM;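 active = mean inhibition of at least 50% after viability correction, with every replicate also passing that limit; inconclusive = mean reaches 50% but only one of two replicates passes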;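 note: firefly luciferase signal divided by Alamar Blue viability fluorescence both relative to DMSO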
LMP1 NFkB inh: Epstein-Barr LMP1 NF-kappaB reporter inhibition | LMP1-induced NF-kappaB luciferase reporter cells, luminescence | inhibition, % at 12.5 µM | 350,000 compounds, 0.69% hits; in the data active = inhibition above about 41%; inconclusive = no clear call, values can overlap the other calls;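 note: 0% = neutral control wells and 100% = reference inhibitor control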
LGR2 antag: blocks bursicon-induced cAMP signaling via Drosophila LGR2 | inhibition, % at 9.99 µM | HEK293 LGR2, CRE-luciferase, bursicon-stimulated, 4 h | 380,000 compounds, 0.35% hits;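 active = drop in luminescence signal, shown as inhibition above about 50% in the replicate tests, limit read from the data, passing the limit was not always enough; inconclusive = probably only some replicates passing the limit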;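 note: agonist challenge used bursicon conditioned medium at about half maximal strength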
TWEAK Fn14 block: blocks TWEAK-Fn14 interaction in a reporter cell assay. AID 1159606. inhibition, % at 10 µM. TWEAK-stimulated Fn14 reporter cells, luciferase luminescence, 8 h. 360,000 compounds, 2% hits; in the data active = inhibition above about 50%
Active calls of the source: *; u = inconclusive; x = no result shown. Rows were chosen to be rich in hits. Some 3.2% of all compounds tested hit in one or more screens of this group.

SMILES	PAX8 inh HTS	TROY NFkB inh	EWS-Fli inh	LMP1 NFkB inh	LGR2 antag	TWEAK Fn14 block
N/C(=N\OC(=O)c1ccccc1)c1ccccn1	17	75*	20	45*	95*	96*
COc1ccc(/C=N/Nc2nnc(C)n2N)cc1OC(C)=O	-32	16	-9	-4	7	14
CC(C)(C)c1ccc(C(=O)NCc2ccccc2)cc1	-110	-56	-32	-24	-148	-13
C[C@H](CO)N1C[C@H](C)[C@@H](CN(C)Cc2ccc(-c3ccccc3)cc2)Oc2ccc(NC(=O)Nc3cccc4ccccc34)cc2C1=O	x	x	-2	x	7	x
Cc1ccc(NC(=O)NC(=O)COc2ccc(Cl)cc2Cl)c(C)c1	117*	-11	-1	-11	-12	-5
COc1cc(-c2c(-c3cc(OC)c(OC)c(OC)c3)noc2C)ccc1F	88*	x	66*	x	-28	x
O=C(c1ccc([N+](=O)[O-])cc1)N1CCN(Cc2ccccc2)CC1	22	6	x	59*	-19	9
O=C(COc1ccc(/C=N/NC(=O)C(=O)N2CCCCCC2)cc1)Nc1ccccc1Cl	78*	20	-41	-3	5	0
CC1=C(Nc2ccc(C(=O)O)cc2)C(=O)c2ccccc2C1=O	11	-44	-35	9	-32	3
COc1ccc2cc(C(N)=O)c(=Nc3ccc(C)cc3)oc2c1	-26	7	-58	26	-13	67*
Cc1ccccc1NC(=O)c1ccc(NS(=O)(=O)c2cc(C(C)(C)C)cc(C)c2C)cc1	12	37	8	-13	20	52*
COc1ccc(CCN(C(=O)c2ccc(F)cc2)C2=CC3CCC(C2)N3C)cc1OC (configuration not stated)	x	-5	x	-2	x	68*
COc1ccc(-n2ncc3c(N(C)C4CCCCC4)ncnc32)cc1	-34	91*	78*	52*	94*	104*
CS(=O)(=O)N1CCN(c2ccc(NC(=O)c3ccc([N+](=O)[O-])o3)cc2)CC1	71*	-19	43	-53	10	1
C[C@H]1CN([C@@H](C)CO)C(=O)c2cc(NC(=O)Nc3ccccc3)ccc2O[C@@H]1CN(C)C	-5	x	x	x	10	x
CCn1cc(C(=O)NCc2cccc(F)c2)c(=O)c2cc(F)c(N3CCN(C(=O)c4ccco4)CC3)cc21	x	42	x	13	x	52*
COc1ccc(CN2CCN(c3ncnc4scc(-c5ccc(F)cc5)c34)CC2)cc1	-2	-4	13	-1	19	-17
CC1(C(=O)Nc2cccc(OC(F)(F)F)c2)Cc2c(-c3cccc(C(F)(F)F)c3)ccnc2O1 (configuration not stated)	16	-4	8	x	9	-4
O=C(N/N=C/c1ccc(-c2cccc(C(F)(F)F)c2)o1)c1ccccc1O	10	10	x	18	27	12
CC(C)n1ncc2c(C(=O)Nc3cccc(C#N)c3)cc(C3CC3)nc21	28	59*	9	17	95*	54*
CCn1c(Sc2ccc([N+](=O)[O-])cn2)nnc1-c1ccco1	71*	4	13	14	44	55*
CO[C@@]12[C@@H]3N[C@@H]3CN1C1=C(C(=O)C(N)=C(C)C1=O)[C@@H]2COC(N)=O	48	11	27	62*	-18	-12
O=C(Oc1ccccc1C(=O)Nc1ccccc1)c1ccccc1Br	-19	2	53*	10	x	39
O=C1C(=C(c2ccccc2)N2CCOCC2)Cc2ccccc21	113*	34	60*	64*	107*	97*
O=C(CCl)N(O)c1ccc(C=Cc2ccccc2)cc1	-101	-46	-28	53*	-64	-35
SMILES	PAX8 inh HTS	TROY NFkB inh	EWS-Fli inh	LMP1 NFkB inh	LGR2 antag	TWEAK Fn14 block
O=C(/C=C/c1cccs1)NC(=S)NNC(=O)c1ccccc1O	89*	38	52*	-6	14	48
C[C@@H]1CCCCO[C@H](CN(C)C(=O)Nc2ccc(C(F)(F)F)cc2)[C@H](C)CN([C@H](C)CO)C(=O)c2cc(NC(=O)c3ccncc3)ccc2O1	9	x	15	x	14	x
CC12CCC3c4ccc(OCC(=O)O)cc4CCC3C1CCC2=O (configuration not stated)	-4	-7	-1	-12	-12	-9
COc1cc(CNc2ncnc3c2ncn3[C@H]2CN(Cc3ccc(C(=O)O)cc3)C[C@@H](CO)O2)cc(OC)c1OC	13	-14	-10	x	9	-2
O=C(NCC1COc2ccccc2O1)c1ccco1 (configuration not stated)	x	-10	x	0	x	-6
Cc1[nH]nc(C(=O)NN=Cc2ccccc2Cl)c1N=NN(C)C	-71	-14	-68	-3	1	-5
CCC(=O)NNC(=O)Cc1c(C)n(C(=O)c2ccc(Cl)cc2)c2ccc(OC)cc12	10	-11	9	-5	16	56*
O=C(C[C@@H]1CC[C@H]2[C@@H](COC[C@H](O)CN2Cc2cc(F)ccc2F)O1)N[C@H]1CCN(Cc2ccccc2)C1	9	x	-3	x	13	x
FCCCOc1ccc(-c2nccc(-c3ccccn3)n2)cc1	-12	-35	-22	-6	-46	-40
CC1=C(C(=O)OCc2ccc3c(c2)OCO3)C(c2ccc(F)cc2)NC(=O)N1 (configuration not stated)	x	55*	x	79*	28	87*
C[C@@H]1CCCCO[C@H](CN(C)S(=O)(=O)c2cccs2)[C@@H](C)CN([C@@H](C)CO)C(=O)c2cc(NS(=O)(=O)c3ccc(F)cc3)ccc2O1	31	x	7	x	-32	x
COc1ccc(CC(=O)NC(C)c2nnc(SCc3nc4ccccc4c(=O)[nH]3)n2C)cc1 (configuration not stated)	x	x	x	1	x	75*
O=C(CCCN1C(=O)/C(=C/c2cccs2)SC1=S)Nc1cccc(C(=O)O)c1	28	-13	-2	9	9	24
CO[C@@H]1CN(C)C(=O)c2ccc(NC(=O)C3CCCCC3)cc2OC[C@@H](C)N(C(=O)c2ccccc2)C[C@@H]1C	5	x	2	x	7	x
CCCOc1ccc(/C=N/NC(=O)CN2CCCCC2)cc1OCC	5	-1	19	0	4	-4
Cc1ccc(-c2nc(C)c(C(=O)O)s2)cc1	-129	-17	-124	-44	u	63*
CN(C)CCNc1ccc2ncn3c4ccc(O)cc4c(=O)c1c23	64*	-38	-6	35	11	2
OC[C@@H]1[C@@H](c2ccc(Cl)cc2)C(c2cccc(Cl)c2)=NN1c1ccccc1	17	0	-3	-2	-4	62*
CC1CCN(CCc2nc3cc(NC(=O)COc4ccc(Cl)cc4)ccc3n2C)CC1	75*	-12	x	20	2	-16
COc1cc(/C=C/C(=O)c2ccc(O)cc2)ccc1OCC#N	55	-1	27	-1	x	71*
CCN1CCN(CCNC(=O)c2ccc3c(c2)N(Cc2ccc(F)cc2)C(=O)/C(=C/c2ccccc2)S3)CC1	4	1	-13	-61	24	-52
CO[C@H]1CN(C)C(=O)c2cc(NC(=O)NC3CCCCC3)ccc2OC[C@@H](C)N(C(C)=O)C[C@@H]1C	x	x	7	x	5	x
C[C@@H]1CN([C@H](C)CO)C(=O)c2cc(NC(=O)Cc3ccccc3)ccc2O[C@@H]1CN(C)Cc1ccc(C(=O)Nc2ccccc2N)cc1	x	x	35	x	4	x
